Measurements: PubChem BioAssay (NCI)
This is part of a sample that, as a whole, favours compounds with a hit. Of some 83,000 tested, about 20% had one in any assay.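 A percent growth of 40 corresponds to 60% growth inhibition; 0 means no net growth; -100 means all cells died. Active threshold: below 10.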 Calls of active or inactive are those of the source.

Key:
Experiment in all cases: NCI-60 one-dose screen, 48 h (100 = growth as untreated, 0 = no growth, -100 = all killed)
NCI-H460 lung = details: 10 µM unless noted
786-0 renal = details: 10 µM unless noted
DU-145 prostate = details: 10 µM unless noted
SF-268 CNS = details: 10 µM unless noted
SF-539 CNS = details: 10 µM unless noted
M14 melanoma = details: 10 µM unless noted
HCT-15 colon = details: 10 µM
SNB-75 CNS = details: 10 µM unless noted
PC-3 prostate = details: 10 µM unless noted
UACC-62 melanoma = details: 10 µM unless noted
TK-10 renal = details: 10 µM unless noted
ACHN renal = details: 10 µM unless noted
CAKI-1 renal = details: 10 µM unless noted
HL-60(TB) leukemia = details: 10 µM unless noted
MOLT-4 leukemia = details: 10 µM
OVCAR-3 ovarian = details: 10 µM unless noted
NCI/ADR-RES ovarian = details: 10 µM unless noted
SW-620 colon = details: 10 µM unless noted
MCF7 breast = details: 10 µM unless noted
KM12 colon = details: 10 µM unless noted

Measured: growth

CNC(=O)Oc1ccccc1-c1ccccc1
inactive: NCI-H460 lung 112% | 786-0 renal 95.9% | DU-145 prostate 106% | SF-268 CNS 100% | SF-539 CNS 104% | M14 melanoma 99.7% | HCT-15 colon 106% | SNB-75 CNS 88.3% | PC-3 prostate 97.8% | UACC-62 melanoma 102% | TK-10 renal 90.5% | ACHN renal 108% | CAKI-1 renal 95.5% | HL-60(TB) leukemia 94.8% | MOLT-4 leukemia 96% | OVCAR-3 ovarian 105% | NCI/ADR-RES ovarian 108% | SW-620 colon 103% | MCF7 breast 106% | KM12 colon 102%

Oc1ccc(Br)cc1CN1CCN(Cc2ccc(Cl)cc2)CC1
inactive: NCI-H460 lung 93.1% | 786-0 renal 107% | DU-145 prostate 88.5% | SF-268 CNS 64.2% | SF-539 CNS 92.9% | M14 melanoma 85.9% | HCT-15 colon 59.7% | SNB-75 CNS 51.5% | PC-3 prostate 54% | UACC-62 melanoma 50.7% | TK-10 renal 106% | ACHN renal 83.3% | CAKI-1 renal 59.5% | HL-60(TB) leukemia 47.5% | MOLT-4 leukemia 56.1% | OVCAR-3 ovarian 67.8% | NCI/ADR-RES ovarian 82.2% | SW-620 colon 73.1% | MCF7 breast 34.5% | KM12 colon 64.9%

OC1CCCCC1N1CCC(c2ccccc2)CC1 (stereo unspecified)
inactive: NCI-H460 lung 109% | 786-0 renal 93.1% | DU-145 prostate 112% | SF-268 CNS 106% | SF-539 CNS 119% | M14 melanoma 106% | HCT-15 colon 110% | SNB-75 CNS 86% | PC-3 prostate 91% | UACC-62 melanoma 115% | TK-10 renal 99% | ACHN renal 109% | CAKI-1 renal 96.5% | HL-60(TB) leukemia 86.2% | MOLT-4 leukemia 79.9% | OVCAR-3 ovarian 106% | NCI/ADR-RES ovarian 99.7% | SW-620 colon 99.3% | MCF7 breast 94.1% | KM12 colon 104%

CCCCOC(=O)c1ccccc1C(=O)O.CCCCOC(=O)c1ccccc1C(=O)O.[Cu+2]
inactive: NCI-H460 lung 109% | 786-0 renal 106% | DU-145 prostate 113% | SF-268 CNS 120% | SF-539 CNS 111% | M14 melanoma 101% | HCT-15 colon 112% | SNB-75 CNS 104% | PC-3 prostate 111% | UACC-62 melanoma 111% | TK-10 renal 107% | ACHN renal 112% | CAKI-1 renal 113% | HL-60(TB) leukemia 89.6% | MOLT-4 leukemia 96.8% | OVCAR-3 ovarian 110% | NCI/ADR-RES ovarian 111% | SW-620 colon 98.8% | MCF7 breast 98.3% | KM12 colon 105%

CC1(CF)NC(=O)NC1=O (stereo unspecified)
inactive: NCI-H460 lung 112% | 786-0 renal 97.6% | DU-145 prostate 116% | SF-268 CNS 104% | M14 melanoma 104% | HCT-15 colon 105% | SNB-75 CNS 89.9% | PC-3 prostate 101% | UACC-62 melanoma 96.8% | TK-10 renal 128% | CAKI-1 renal 122% | MOLT-4 leukemia 98.4% | OVCAR-3 ovarian 115% | NCI/ADR-RES ovarian 107% | SW-620 colon 106% | MCF7 breast 92.7% | KM12 colon 106%

CCOP(=O)(OCC)Oc1ccc(Sc2ccc(OP(=O)(OCC)OCC)cc2)cc1
inactive: NCI-H460 lung 113% | 786-0 renal 92.6% | DU-145 prostate 103% | SF-268 CNS 100% | SF-539 CNS 104% | M14 melanoma 100% | HCT-15 colon 107% | SNB-75 CNS 95% | PC-3 prostate 90.9% | UACC-62 melanoma 111% | TK-10 renal 107% | ACHN renal 115% | CAKI-1 renal 93.1% | HL-60(TB) leukemia 96% | MOLT-4 leukemia 93.8% | OVCAR-3 ovarian 111% | NCI/ADR-RES ovarian 93.7% | SW-620 colon 113% | MCF7 breast 118% | KM12 colon 99.9%

CC1([N+](=O)[O-])COP(=O)(Nc2ccc(F)cc2)OC1 (stereo unspecified)
inactive: NCI-H460 lung 106% | 786-0 renal 102% | DU-145 prostate 106% | SF-268 CNS 99.7% | SF-539 CNS 103% | M14 melanoma 101% | HCT-15 colon 104% | SNB-75 CNS 95.6% | PC-3 prostate 95.5% | UACC-62 melanoma 109% | TK-10 renal 95.1% | ACHN renal 98.8% | CAKI-1 renal 107% | HL-60(TB) leukemia 90.4% | MOLT-4 leukemia 83% | OVCAR-3 ovarian 104% | NCI/ADR-RES ovarian 102% | SW-620 colon 102% | MCF7 breast 100% | KM12 colon 95.8%

COc1cc(NCCCCCN=C(N)N)c2ncccc2c1
inactive: NCI-H460 lung 65.9% | 786-0 renal 86.3% | DU-145 prostate 103% | SF-539 CNS 23.8% | M14 melanoma 99.3% | HCT-15 colon 99.2% | SNB-75 CNS 47% | PC-3 prostate 23.4% | UACC-62 melanoma 89.3% | ACHN renal 105% | CAKI-1 renal 104% | HL-60(TB) leukemia 18.2% | NCI/ADR-RES ovarian 104% | SW-620 colon 58.9% | KM12 colon 32.6%
active: SF-268 CNS 3.28% | MOLT-4 leukemia 4.38% | OVCAR-3 ovarian 0.151% | MCF7 breast -51.1%
